Laboratory results: PubChem BioAssay AID1159580 (chemical genetic matrix, 2015)
Among all 5,500 compounds or so, about 2,000 (36%) were called active. Roughly 18% stayed inconclusive and do not appear here. Rule as the data show it: active = normalized growth mostly below about 0.91 (no sharp cut-off); inconclusive = no clear call, values can overlap the other calls; inactive = mostly above about 0.92. This is one part of the list.

Assay: chemical genetic growth profiling, strain panel (AID 1159580);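 also: tested at 20 µM; growth read once vehicle control cultures reached saturation at 30 °C; 1 = growth at the plate median or of vehicle wells; lower values mean less growth of the strain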
Details: growth OD

Measured: normalized growth

CCOC([O-])=Nc1c[n+](N2CCOCC2)no1
inactive: S. cerevisiae deletion strains, locus YJR075W, strain HOC1, stronger effect = lower value 1.01 | S. cerevisiae deletion strains, locus YKL009W, strain mrt4, stronger effect = lower value 1.05 | S. cerevisiae deletion strains, locus YKL068W, stronger effect = lower value 0.993 | S. cerevisiae deletion strains, locus YKL085W, strain MDH1 (second series), stronger effect = lower value 1.04 | S. cerevisiae deletion strains, locus YKL085W, strain MDH1, stronger effect = lower value 1.04 | S. cerevisiae deletion strains, locus YKL160W, strain elf1, stronger effect = lower value 0.984 | S. cerevisiae deletion strains, locus YKL190W, strain CNB1, stronger effect = lower value 1.01 | S. cerevisiae deletion strains, locus YKR001C, strain vps1, stronger effect = lower value 0.976 | S. cerevisiae deletion strains, locus YKR026C, strain gcn3, stronger effect = lower value 0.994 | S. cerevisiae deletion strains, locus YKR091W, strain srl3, stronger effect = lower value 0.995 | S. cerevisiae deletion strains, locus YLL001W, strain dnm1, stronger effect = lower value 0.988 | S. cerevisiae deletion strains, locus YLL026W, stronger effect = lower value 0.993 | S. cerevisiae deletion strains, locus YLL041C, strain sdh2, stronger effect = lower value 0.988 | S. cerevisiae deletion strains, locus YLR027C, strain aat2, stronger effect = lower value 0.997 | S. cerevisiae deletion strains, locus YLR039C, strain RIC1, stronger effect = lower value 1.02 | S. cerevisiae deletion strains, locus YLR058C, strain SHM2, stronger effect = lower value 1.01 | S. cerevisiae deletion strains, locus YLR102C, strain apc9, stronger effect = lower value 0.999 | S. cerevisiae deletion strains, locus YLR113W, strain HOG1, stronger effect = lower value 1.01 | S. cerevisiae deletion strains, locus YLR221C, strain rsa3, stronger effect = lower value 0.985 | S. cerevisiae deletion strains, locus YLR258W, strain gsy2, stronger effect = lower value 0.999 | S. cerevisiae deletion strains, locus YLR262C, strain YPT6 (second series), stronger effect = lower value 1.01 | S. cerevisiae deletion strains, locus YLR262C, strain YPT6, stronger effect = lower value 1.05 | S. cerevisiae deletion strains, locus YLR268W, strain sec22, stronger effect = lower value 0.964 | S. cerevisiae deletion strains, locus YLR320W, strain mms22, stronger effect = lower value 0.987 | S. cerevisiae deletion strains, locus YLR330W, strain CHS5, stronger effect = lower value 1.01 | S. cerevisiae deletion strains, locus YLR342W, strain FKS1 (second series), stronger effect = lower value 1.02 | S. cerevisiae deletion strains, locus YLR342W, strain FKS1, stronger effect = lower value 1 | S. cerevisiae deletion strains, locus YLR357W, strain rsc2, stronger effect = lower value 0.984 | S. cerevisiae deletion strains, locus YLR370C, strain arc18, stronger effect = lower value 0.982 | S. cerevisiae deletion strains, locus YLR371W, strain rom2, stronger effect = lower value 0.994 | S. cerevisiae deletion strains, locus YLR384C, strain iki3, stronger effect = lower value 0.994 | S. cerevisiae deletion strains, locus YLR418C, strain cdc73, stronger effect = lower value 0.993 | S. cerevisiae deletion strains, locus YML016C, strain PPZ1, stronger effect = lower value 1.02 | S. cerevisiae deletion strains, locus YML032C, strain rad52, stronger effect = lower value 0.984 | S. cerevisiae deletion strains, locus YML120C, strain ndi1, stronger effect = lower value 0.994 | S. cerevisiae deletion strains, locus YML124C, strain tub3, stronger effect = lower value 1 | S. cerevisiae deletion strains, locus YMR058W, strain fet3, stronger effect = lower value 0.995 | S. cerevisiae deletion strains, locus YMR078C, strain ctf18, stronger effect = lower value 0.996 | S. cerevisiae deletion strains, locus YMR125W, strain sto1, stronger effect = lower value 1.01 | S. cerevisiae deletion strains, locus YMR129W, stronger effect = lower value 0.994 | S. cerevisiae deletion strains, locus YMR205C, strain PFK2, stronger effect = lower value 0.995 | S. cerevisiae deletion strains, locus YMR223W, strain ubp8, stronger effect = lower value 0.998 | S. cerevisiae deletion strains, locus YMR231W, strain pep5, stronger effect = lower value 0.994 | S. cerevisiae deletion strains, locus YMR263W, strain SAP30, stronger effect = lower value 1.02 | S. cerevisiae deletion strains, locus YMR307W, strain GAS1, stronger effect = lower value 1.04 | S. cerevisiae deletion strains, locus YNL067W, strain RPL9B, stronger effect = lower value 1 | S. cerevisiae deletion strains, locus YNL071W, strain lat1, stronger effect = lower value 1 | S. cerevisiae deletion strains, locus YNL128W, strain TEP1, stronger effect = lower value 1.01 | S. cerevisiae deletion strains, locus YNL153C, strain GIM3, stronger effect = lower value 1 | S. cerevisiae deletion strains, locus YNL183C, strain NPR1, stronger effect = lower value 0.999 | S. cerevisiae deletion strains, locus YNL209W, strain ssb2, stronger effect = lower value 0.993 | S. cerevisiae deletion strains, locus YNL233W, strain BNI4, stronger effect = lower value 1.02 | S. cerevisiae deletion strains, locus YNL248C, strain rpa49, stronger effect = lower value 0.992 | S. cerevisiae deletion strains, locus YNL250W, strain rad50, stronger effect = lower value 0.982 | S. cerevisiae deletion strains, locus YNL271C, strain bni1, stronger effect = lower value 0.981 | S. cerevisiae deletion strains, locus YNL298W, strain CLA4, stronger effect = lower value 0.982 | S. cerevisiae deletion strains, locus YNL307C, strain MCK1, stronger effect = lower value 1.01 | S. cerevisiae deletion strains, locus YNL322C, strain KRE1 (second series), stronger effect = lower value 0.99 | S. cerevisiae deletion strains, locus YNL322C, strain KRE1, stronger effect = lower value 1.01 | S. cerevisiae deletion strains, locus YNR049C, strain mso1, stronger effect = lower value 0.988 | S. cerevisiae deletion strains, locus YNR052C, strain pop2, stronger effect = lower value 0.989 | S. cerevisiae deletion strains, locus YOL006C, strain TOP1, stronger effect = lower value 1.03 | S. cerevisiae deletion strains, locus YOL012C, strain htz1 0.747 | S. cerevisiae deletion strains, locus YOL147C, strain pex11, stronger effect = lower value 0.978 | S. cerevisiae deletion strains, locus YOR001W, strain rrp6, stronger effect = lower value 1.01 | S. cerevisiae deletion strains, locus YOR061W, strain CKA2, stronger effect = lower value 1.02 | S. cerevisiae deletion strains, locus YOR069W, strain VPS5, stronger effect = lower value 1.01 | S. cerevisiae deletion strains, locus YOR070C, strain gyp1, stronger effect = lower value 0.994 | S. cerevisiae deletion strains, locus YOR080W, strain dia2, stronger effect = lower value 0.997 | S. cerevisiae deletion strains, locus YOR083W, strain WHI5, stronger effect = lower value 0.988 | S. cerevisiae deletion strains, locus YOR106W, strain vam3, stronger effect = lower value 1.01 | S. cerevisiae deletion strains, locus YOR136W, strain idh2, stronger effect = lower value 0.993 | S. cerevisiae deletion strains, locus YOR144C, strain elg1, stronger effect = lower value 0.991 | S. cerevisiae deletion strains, locus YOR184W, strain ser1, stronger effect = lower value 1 | S. cerevisiae deletion strains, locus YOR231W, strain MKK1, stronger effect = lower value 1.01 | S. cerevisiae deletion strains, locus YOR265W, strain rbl2, stronger effect = lower value 0.991 | S. cerevisiae deletion strains, locus YOR270C, strain vph1, stronger effect = lower value 1.04 | S. cerevisiae deletion strains, locus YOR290C, strain snf2, stronger effect = lower value 0.992 | S. cerevisiae deletion strains, locus YOR316C, strain cot1, stronger effect = lower value 0.998 | S. cerevisiae deletion strains, locus YPL051W, strain arl3, stronger effect = lower value 0.995 | S. cerevisiae deletion strains, locus YPL055C, strain LGE1, stronger effect = lower value 1.04 | S. cerevisiae deletion strains, locus YPL078C, strain atp4, stronger effect = lower value 1 | S. cerevisiae deletion strains, locus YPL106C, strain sse1, stronger effect = lower value 0.963 | S. cerevisiae deletion strains, locus YPL240C, strain hsp82, stronger effect = lower value 0.981 | S. cerevisiae deletion strains, locus YPL241C, strain CIN2, stronger effect = lower value 1.01 | S. cerevisiae deletion strains, locus YPL256C, strain CLN2, stronger effect = lower value 1.04 | S. cerevisiae deletion strains, locus YPR119W, strain clb2, stronger effect = lower value 0.994 | S. cerevisiae deletion strains, locus YPR141C, strain kar3, stronger effect = lower value 0.983 | S. cerevisiae deletion strains, locus YPR163C, strain tif3, stronger effect = lower value 0.984 | S. cerevisiae deletion strains, locus YPR167C, strain met16, stronger effect = lower value 1 | S. cerevisiae deletion strains, strain wtn01, stronger effect = lower value 0.98 | S. cerevisiae strains, strain wild type, stronger effect = lower value 1.02
